# In article PMC4336329 (PLoS ONE, 2015):
# Out of some 310,000 compounds screened, about 14,000 (4.5%) showed an effect of 50% or more. Effects have a minus sign here. Shown is part of a subset that was picked to be rich in strong results.
# Target: human ether-à-go-go-related gene (hERG) potassium channel (human, UniProt Q12809)
# Assay: primary screen, population patch clamp on CHO cells stably expressing hERG; higher = less effect of the substance
# 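Also: peak tail current of the secondary pulse compared with the same well before compound.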
# human ether-à-go-go-related gene (hERG) potassium channel, sequence (Q12809 whole entry, looked up): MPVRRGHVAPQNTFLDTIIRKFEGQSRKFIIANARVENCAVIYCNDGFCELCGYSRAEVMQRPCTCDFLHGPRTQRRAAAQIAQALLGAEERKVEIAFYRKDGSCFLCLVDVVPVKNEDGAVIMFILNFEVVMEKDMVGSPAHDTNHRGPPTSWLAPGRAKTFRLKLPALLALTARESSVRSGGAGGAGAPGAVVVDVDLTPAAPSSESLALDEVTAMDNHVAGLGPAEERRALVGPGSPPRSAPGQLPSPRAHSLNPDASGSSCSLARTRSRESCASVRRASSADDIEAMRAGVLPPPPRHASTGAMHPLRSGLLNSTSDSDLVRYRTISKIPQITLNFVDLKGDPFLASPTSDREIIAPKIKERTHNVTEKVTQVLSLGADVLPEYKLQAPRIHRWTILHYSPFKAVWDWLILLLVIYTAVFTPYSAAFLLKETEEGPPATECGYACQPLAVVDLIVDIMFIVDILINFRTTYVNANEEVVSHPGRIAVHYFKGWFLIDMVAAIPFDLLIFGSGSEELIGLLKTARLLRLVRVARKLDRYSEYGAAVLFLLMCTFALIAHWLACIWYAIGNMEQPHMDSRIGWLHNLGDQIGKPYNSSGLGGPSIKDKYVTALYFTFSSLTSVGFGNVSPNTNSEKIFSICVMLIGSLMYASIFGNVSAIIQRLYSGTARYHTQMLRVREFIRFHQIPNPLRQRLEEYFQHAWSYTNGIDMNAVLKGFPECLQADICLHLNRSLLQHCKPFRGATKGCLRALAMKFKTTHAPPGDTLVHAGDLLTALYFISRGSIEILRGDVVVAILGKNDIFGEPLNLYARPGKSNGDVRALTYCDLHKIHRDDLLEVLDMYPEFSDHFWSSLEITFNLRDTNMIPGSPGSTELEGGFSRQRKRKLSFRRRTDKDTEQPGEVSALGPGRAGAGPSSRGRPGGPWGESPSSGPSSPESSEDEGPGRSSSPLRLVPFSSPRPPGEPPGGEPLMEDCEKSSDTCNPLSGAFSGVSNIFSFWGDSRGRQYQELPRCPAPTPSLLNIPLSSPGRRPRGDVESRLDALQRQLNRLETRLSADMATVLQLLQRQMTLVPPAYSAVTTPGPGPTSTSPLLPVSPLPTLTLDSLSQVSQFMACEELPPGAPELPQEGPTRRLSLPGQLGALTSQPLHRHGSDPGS
row,SMILES,"hERG current change (%, negative = inhibition) at 10uM [%]"
1,O=C(/C=C/c1ccc(F)cc1)NCC1(c2ccccc2)CCOCC1,-50.5
2,COc1cccc(Nc2ccc(C(=O)O)cc2N)c1,11.3
3,CCCc1cc(CNC(=O)C2CCC(=O)N(CCc3cccc(F)c3)C2)on1 (centres unmarked),-49.6
4,N=C1C(c2ccc(Br)cc2)=C(O)C2CCc3ccccc3N12 (centres unmarked),-30.5
5,CCOC(=O)C1(Cc2ccccc2C)CCCN(Cc2ccc(NC(C)=O)cc2)C1 (centres unmarked),11.5
6,COc1ccc(C(c2nnnn2Cc2ccccc2)N2CCN(c3ccccc3)CC2)cc1.Cl (centres unmarked),-6.94
7,CN(C(=O)CSC1=Nc2ccccc2C2=NC(c3ccccc3)C(=O)N12)C1CCCCC1 (centres unmarked),-73
8,COc1ccc(C(=O)C2CCCN(Cc3cnc(N4CCOCC4)s3)C2)cc1F (centres unmarked),-47.6
9,CC(c1nc2ccccc2c(=O)[nH]1)N1CCCN(S(=O)(=O)c2ccc(F)cc2)CC1 (centres unmarked),-59.1
10,CC1CCN(CCCNC(=O)c2cc3c(Cl)nc4ccccc4c3s2)CC1,-66.2
11,CCOc1ccc(Nc2oc(-c3ccco3)nc2C#N)cc1,-1.69
12,COc1ccccc1CNC(=O)CN(c1ccc(C)cc1)S(=O)(=O)c1c(C)nn(C)c1C,-24.1
13,COc1ccc(S(=O)(=O)N2CCN(Cc3c[nH]c4ccccc34)CC2)cc1,-24.9
14,COc1cc2c(c(OC)c1OC)-c1ccc(O)c(=O)cc1C(NC(C)=O)CC2 (centres unmarked),13.7
15,Cn1cc(Br)c(C(=O)NC2CCCCCC2)n1,2.74
16,C=CCC(O)(CCN1CCCCC1)c1ccccc1.Cl (centres unmarked),-10.8
17,CSC[C@H](NC(=O)Cc1c(C)c2cc3c(C)c(C)oc3cc2oc1=O)C(=O)N[C@@H](Cc1ccccc1)C(=O)O,1.76
18,Cc1cc(C)c(C#N)c(Nc2cccc(Br)c2)n1,12.5
19,O=C(COC(=O)c1ccc(NS(=O)(=O)c2cccs2)cc1O)NC1CCCCC1,8.92
20,CNC(=O)c1ccc(NC(=O)c2cc(S(=O)(=O)N3CCOCC3)ccc2N2CCCC2)cc1,7.71
21,COC(=O)c1ccc(N2CCN(S(=O)(=O)c3ccc(Br)cc3)CC2)c([N+](=O)[O-])c1,10.6
22,CCOc1ccc(CCNC(=O)Nc2ccccc2C)cc1OCC,5.4

row,SMILES,"hERG current change (%, negative = inhibition) at 10uM [%]"
1,C[C@]12CC[C@@H]3c4cc(O)c(O)cc4CC[C@H]3[C@@H]1CC[C@@H]2O,24.1
2,COc1ccc(C(OCC(O)CN(C)C2CCCCC2)c2ccc(OC)cc2)cc1 (centres unmarked),-69.8
3,CN(C)S(=O)(=O)c1ccc(N2CCCC2)c(C(=O)NNC(=O)COc2ccccc2F)c1,-61.4
4,CC(CCc1ccccc1)NCC(O)c1cccc([N+](=O)[O-])c1.Cl (centres unmarked),-56.2
5,Cc1ccc(-n2cc(CN3CCNC(=O)CC3)c(-c3ccc(F)cc3)n2)cc1,-35.4
6,Nc1nc2ccccc2n1CCOc1ccc(Br)cc1,-61.2
7,CCC(C)NC(=O)CSc1nnc(-c2cc(-c3cccs3)nc3ccccc23)o1 (centres unmarked),-0.833
8,O=C(Cc1n[nH]c(=O)c2ccccc12)Nc1cccc(S(=O)(=O)N2CCCC2)c1,-5.36
9,CCOC(=O)C1(CCOC)CCN(CC(C)Cc2ccc3c(c2)OCO3)CC1 (centres unmarked),-43.1
10,C/C(=N\Nc1nc2ccccc2[nH]1)c1ccccn1,-72.8
11,CCOc1ccc(NC(=O)COC(=O)c2c(OC)cccc2OC)cc1,-1.27
12,Cc1occc1C(=O)NNC(=O)CN1C(=O)NC(C)(c2ccccc2)C1=O (centres unmarked),19.1
13,CCN(CC)CCn1c(N)nc2ccccc21.Cl,15.4
14,COc1ccc(-c2[nH]ncc2CNC(C)CCn2cccn2)cc1F (centres unmarked),-2.23
15,CCC1CCC(N2CCN(c3ccc(F)cc3)CC2)CC1 (centres unmarked),-52.1
16,O=C(Nc1ccccc1OC(F)F)c1ccc(Br)o1,-20.9
17,O=C(O)c1ccc(CSc2nnc(-c3ccco3)o2)cc1,2.07
18,O=C(CCNC(=O)c1ccc(Cl)cc1)NCC(c1ccco1)N1CCCCC1 (centres unmarked),-31
19,CCN(CC)C(=O)C1CCCN(Cc2ccccc2)C1 (centres unmarked),9.57
20,CCOC(=O)COc1ccc(S(=O)(=O)NCc2ccco2)cc1,-1.53
21,Cc1nc2c(C)cccn2c(=O)c1NC(=O)c1ccc(Br)o1,5.14
22,O=C(COC(=O)C1=NNC(=O)CC1)NCCc1ccccc1,17.4
